Screening data as filed in PubChem BioAssay.
G9a block – qHTS Assay for Inhibitors of Histone Lysine Methyltransferase G9a. G9a H3K9 monomethylation, AlphaScreen, 2 h. Potency, µM (top dose mostly 102 µM), most hits filed as inhibitors. hit rate 8.8% among 350,000. AID 504332, 2011; note: nearly all actives have a fitted effect of over 75% in size
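Step 1: enzyme (final 20 nM) with compound, 15 min RT. Step 2: substrate peptide 500 nM and SAM 20 uM, 2 h RT. Step 3: anti-H3K9me1 antibody and AlphaScreen beads, 10 min, then plate read.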
BAZ2B inh – qHTS Assay for Inhibitors of BAZ2B; Bromodomain adjacent to zinc finger domain protein 2B (Homo sapiens), Q9UIF8; AlphaScreen BAZ2B-H3K14Ac peptide displacement; Potency, µM (doses to about 114 µM), actives largely listed as inhibitors; hit rate 4.4% among 360,000; note: nearly all actives have a fitted effect of over 60% in size
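Complex of BAZ2B and biotin-H3K14Ac (50 nM apiece) forms over 30 min at RT, then faces library compounds up to 110 uM for another 30 min; AlphaScreen beads added, 20 min dark incubation, luminescence read.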
JMJD2A Tudor – qHTS Assay for Inhibitors of JMJD2A-Tudor Domain. Potency, µM (doses to about 114 µM), usual class: inhibitors. AlphaScreen JMJD2A-Tudor / H3K4me3 peptide binding. Lysine-specific demethylase 4A (Homo sapiens), O75164. hit rate 4.4% among 390,000. AID 504339, 2011; note: nearly all actives have a fitted effect of over 50% in size
HP1b binding inh – HTS for Inhibitors of HP1-beta Chromodomain Interactions with Methylated Histone Tails | hit rate 0.56% among 390,000 | Potency, µM (doses to about 114 µM), actives largely listed as inhibitors | Chromobox protein homolog 1 (Homo sapiens), P83916 | AlphaScreen HP1-beta / biotin-H3K9me3 peptide binding; note: nearly all actives have a fitted effect of over 70% in size
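HP1-beta protein (50 nM final) preincubated 30 min at room temperature with biotinylated H3(1-18)K9me3 peptide (50 nM) in PBS pH 7.4, 0.01% Tween-20, then compound added for 30 min. AlphaScreen streptavidin donor/nickel chelate acceptor beads (10 ug/mL final), 30 min dark, luminescence read.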
PLK1 PBD block – qHTS for Inhibitors of PLK1-PDB (polo-like kinase 1 - polo-box domain): Primary Screen. Serine/threonine-protein kinase PLK1 (Homo sapiens), P53350. Plk1 PBD binding of FITC phosphopeptide, fluorescence polarization. Potency, µM, hits mostly inhibitors. hit rate 2.8% among 360,000. AID 720504, 2013; note: series mostly up to about 57 µM; nearly all actives have a fitted effect of over 65% in size
VDR inh – Inhibitors of the vitamin D receptor (VDR): qHTS | VDR-SRC2-3 peptide fluorescence polarization, 2 h | Potency, µM, hits mostly inhibitors | hit rate 0.93% among 400,000
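VDR–SRC2-3 interaction, FP format. Cmpds 23 nl via pintool, brief spin, 2 h ambient incubation.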
A number is an active result; – = inactive; ? = inconclusive; · = not tested or not shown; [ ] = remark or other dose. Only some compounds are listed: those with a hit (about 11% of all), similar ones and a draw of the others. Calls come from the whole dose curve; as a rule, active = well fitted curve in the direction sought with a large enough effect; inconclusive = small, poorly fitted or top-dose-only effect, or another doubt; inactive = no such curve, though single readings can be large; an effect the other way counts as inactive or inconclusive.

SMILES | G9a block | BAZ2B inh | JMJD2A Tudor | HP1b binding inh | PLK1 PBD block | VDR inh
Cc1[nH]n(-c2ccccc2)c(=O)c1N=Nc1cccc([N+](=O)[O-])c1 | · | ? | ? | – | – | –
CCOc1c(OC(C)=O)ccc(/C=C/c2ccc3cccc(OC(C)=O)c3n2)c1[N+](=O)[O-] | –[0.0925 µM] | ? | ? | – | – | –
CCOC(=O)c1c(CC(C)C)csc1NC(=O)COC(=O)c1cnc(C)cn1 | · | · | · | · | – | ·
Cc1ccc(CS(=O)(=O)c2cn(CC(=O)N(C)c3ccccc3)c3ccccc23)cc1 | – | – | – | – | · | –
CCCCS(=O)(=O)/C=C\C=C/S(=O)(=O)CCCC | ? | – | ? | – | 15µM | 35.5µM
CCc1ccccc1S(=O)(=O)Cc1ccc(C(=O)N2CCN(c3ccccn3)CC2)o1 | 79µM | – | – | – | – | –
Nc1c(C(=O)Nn2cnnc2)cc([N+](=O)[O-])cc1[N+](=O)[O-] | 50µM | – | · | · | · | ·
CN(Cc1ccc(Br)cc1)CC(O)COc1cccc(Br)c1 (stereo not drawn) | 22µM | 79µM | 5µM | ? | – | –
COc1ccc(NS(=O)(=O)c2cc(NC(=O)C3CCCO3)ccc2N2CCCC2)cc1 (stereo not drawn) | 25µM | – | – | – | – | –
Cc1ccc(C)c(NS(=O)(=O)c2c(C)ccc3nsnc23)c1 | – | – | – | – | – | –
CCn1c(=S)[nH]c2cc(Cl)ccc21 | · | – | – | – | – | –
Cc1ccnc(Nc2nc(-c3ccc(O)c(O)c3)cs2)c1 | 28µM | 40µM | 56µM | ? | – | –
Cc1oc2ccc(OS(C)(=O)=O)cc2c1C(=O)OC(C)C | – | – | ? | – | 19µM | ?
COc1cccc(C2/C(=C(/O)c3ccc(C)cc3)C(=O)C(=O)N2Cc2ccco2)c1 (stereo not drawn) | – | – | – | – | – | –
COCc1cc(C)nc(OCC(=O)N/N=C/c2ccc(C)o2)c1C#N | 44.7µM | – | – | – | – | –
O=C(NNc1ccccc1[N+](=O)[O-])Nc1ccccc1 | ? | ? | – | – | – | ?
CC(=O)OCON[N+]([O-])=NC1CCCCC1 | · | · | 20µM | ? | · | –
Nc1nnnn1/N=C/c1ccccc1C(F)(F)F | –[2.33 µM] | – | –[11.4 µM] | – | 3.4µM | –
CCNC(=S)NNC(=O)c1ccccc1Cl | – | – | – | – | – | –
CCOC(=O)C1=C(c2ccccc2)N=C2SCC(=O)N2C1c1ccc2c(c1)OCO2 (stereo not drawn) | ? | – | – | – | – | ?
CCCN(CCC)C(=O)C[n+]1cccc(/C=N/O)c1 | – | – | – | – | – | –
CCN1CCN(C(=O)NCc2ccccc2)CC1 | 22µM | – | 1.6µM | ? | – | –
CCCn1c(SCC(=O)Nc2c(C)cccc2CC)nnc1C(C)C | –[12.7 µM] | – | – | – | – | –
COC(=O)c1cc(OC)c(=O)c2c(OC)c(OC)ccc2c1 | –[2.33 µM] | · | · | · | · | –
COc1ccccc1Cc1nc2ccccc2n1S(=O)(=O)c1ccc(Cl)cc1 | 25µM | – | – | – | – | –
CCN(CC)c1ccc(C(=O)Nc2cccc(F)c2)cc1 | – | – | – | – | – | –
S=c1[nH]nc(-c2ccccn2)n1/N=C/c1cccs1 | 3.16µM | 8.91µM | 3.55µM | – | – | –
